# Source: ChEMBL document CHEMBL2218924, “A broad activity screen in support of a chemogenomic map for kinase signalling research and drug discovery” (Biochem J, 2013)
# Molecular target: Death-associated protein kinase 1 (Homo sapiens) (UniProt P53355)
# Settings: at 10 µM
# Chain of Death-associated protein kinase 1 (Homo sapiens) (P53355 whole entry, looked up): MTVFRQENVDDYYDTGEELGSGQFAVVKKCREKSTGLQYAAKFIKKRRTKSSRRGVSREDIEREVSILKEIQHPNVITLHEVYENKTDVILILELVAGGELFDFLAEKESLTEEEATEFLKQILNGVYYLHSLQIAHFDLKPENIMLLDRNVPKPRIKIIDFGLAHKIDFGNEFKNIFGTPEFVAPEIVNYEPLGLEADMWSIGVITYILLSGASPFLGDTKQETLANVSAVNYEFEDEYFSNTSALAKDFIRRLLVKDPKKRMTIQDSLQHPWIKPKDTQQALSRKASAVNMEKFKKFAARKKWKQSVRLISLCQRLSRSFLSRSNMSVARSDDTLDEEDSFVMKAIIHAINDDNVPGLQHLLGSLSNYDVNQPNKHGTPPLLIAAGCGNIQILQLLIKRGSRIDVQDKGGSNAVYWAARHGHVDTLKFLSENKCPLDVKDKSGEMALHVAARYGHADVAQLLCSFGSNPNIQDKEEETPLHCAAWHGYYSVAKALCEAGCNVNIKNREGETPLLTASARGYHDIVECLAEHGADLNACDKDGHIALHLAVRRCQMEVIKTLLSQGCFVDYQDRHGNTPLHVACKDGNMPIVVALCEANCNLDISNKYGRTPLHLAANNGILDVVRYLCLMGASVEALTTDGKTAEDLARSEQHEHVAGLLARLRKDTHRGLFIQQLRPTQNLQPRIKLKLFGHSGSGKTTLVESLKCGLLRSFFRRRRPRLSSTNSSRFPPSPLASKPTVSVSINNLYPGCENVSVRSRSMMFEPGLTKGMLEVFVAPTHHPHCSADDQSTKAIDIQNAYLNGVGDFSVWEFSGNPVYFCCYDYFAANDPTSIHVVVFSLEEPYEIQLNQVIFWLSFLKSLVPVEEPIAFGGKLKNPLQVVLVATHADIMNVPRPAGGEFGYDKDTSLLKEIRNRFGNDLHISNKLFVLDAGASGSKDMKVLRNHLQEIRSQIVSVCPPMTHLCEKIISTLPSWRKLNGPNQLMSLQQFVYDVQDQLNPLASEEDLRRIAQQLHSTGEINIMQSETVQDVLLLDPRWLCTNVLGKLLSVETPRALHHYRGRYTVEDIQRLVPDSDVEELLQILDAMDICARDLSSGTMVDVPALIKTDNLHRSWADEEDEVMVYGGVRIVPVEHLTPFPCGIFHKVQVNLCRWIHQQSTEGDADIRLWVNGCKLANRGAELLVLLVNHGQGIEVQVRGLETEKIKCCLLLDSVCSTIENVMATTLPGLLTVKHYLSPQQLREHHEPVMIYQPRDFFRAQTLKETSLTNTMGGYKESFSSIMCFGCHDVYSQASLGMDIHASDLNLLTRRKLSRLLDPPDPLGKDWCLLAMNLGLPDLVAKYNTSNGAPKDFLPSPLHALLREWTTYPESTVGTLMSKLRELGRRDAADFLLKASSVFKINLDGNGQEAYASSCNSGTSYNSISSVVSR
row,Compound,residual activity [%]
1,COC(=O)[C@@]1(O)C[C@H]2O[C@]1(C)n1c3ccccc3c3c4c(c5c6ccccc6n2c5c31)C(=O)NC4,10
2,COc1ccc2c(c1)/C(=C/c1cnc[nH]1)C(=O)N2,97
3,C[S+]([O-])c1ccc(-c2nc(-c3ccc(F)cc3)c(-c3ccncc3)[nH]2)cc1 (stereo not given),84
4,N/C(=N\[N+](=O)[O-])N/N=C\c1ccc(-c2cccc([N+](=O)[O-])c2)o1,89
5,COc1cc2ncnc(Nc3ccc(OCc4ccccc4)cc3)c2cc1OC,100
6,COc1cc(OC)c(/C=C2\C(=O)Nc3ccccc32)c(OC)c1,81
7,O=[N+]([O-])/C=C/c1ccc2c(c1)OCO2,90
8,CCn1cnc2c(Nc3cccc(Cl)c3)nc(N[C@@H]3CCCC[C@@H]3N)nc21,85
9,O=C1NC(=O)c2c1c1c3ccccc3n3c1c1c2c2ccccc2n1C1CCC3O1,60
10,COc1ccc2c(c[n+](C)c3c4cc5c(cc4ccc23)OCO5)c1OC,71
11,O=C1Nc2ccc3ncsc3c2/C1=C/c1c[nH]cn1,63
12,CCc1nc(-c2ccc(OC)cc2)[nH]c1-c1ccncc1,100
13,O=c1[nH]c2ccccc2n1C1CCN(Cc2ccc(-c3nc4cc5[nH]cnc5cc4nc3-c3ccccc3)cc2)CC1,95
14,c1cc(-c2cnn3cc(-c4ccc(OCCN5CCCCC5)cc4)cnc23)ccn1,84

# Molecular target: Death-associated protein kinase 2 (Homo sapiens) (UniProt Q9UIK4)
# Settings: at 1 µM
# Chain of Death-associated protein kinase 2 (Homo sapiens) (Q9UIK4 whole entry, looked up): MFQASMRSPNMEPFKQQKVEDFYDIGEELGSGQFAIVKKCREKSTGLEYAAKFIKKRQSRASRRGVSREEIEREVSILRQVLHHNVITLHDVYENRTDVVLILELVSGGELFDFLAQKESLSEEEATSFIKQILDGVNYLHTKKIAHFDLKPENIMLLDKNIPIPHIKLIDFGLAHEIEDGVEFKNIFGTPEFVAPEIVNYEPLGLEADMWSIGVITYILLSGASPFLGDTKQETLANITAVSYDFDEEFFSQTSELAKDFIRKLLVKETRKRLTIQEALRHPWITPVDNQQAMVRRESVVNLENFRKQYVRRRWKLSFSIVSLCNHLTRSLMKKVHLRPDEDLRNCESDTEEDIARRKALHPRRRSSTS
row,Compound,residual activity [%]
1,COC(=O)[C@@]1(O)C[C@H]2O[C@]1(C)n1c3ccccc3c3c4c(c5c6ccccc6n2c5c31)C(=O)NC4,12
2,C[S+]([O-])c1ccc(-c2nc(-c3ccc(F)cc3)c(-c3ccncc3)[nH]2)cc1 (stereo not given),90
3,O=C1c2ccccc2-c2nc3nnnn3nc21,101
4,COc1cc2ncnc(Nc3ccc(OCc4ccccc4)cc3)c2cc1OC,104
5,COc1cc(OC)c(/C=C2\C(=O)Nc3ccccc32)c(OC)c1,100
6,O=[N+]([O-])/C=C/c1ccc2c(c1)OCO2,95
7,CCn1cnc2c(Nc3cccc(Cl)c3)nc(N[C@@H]3CCCC[C@@H]3N)nc21,92
8,O=C1NC(=O)c2c1c1c3ccccc3n3c1c1c2c2ccccc2n1C1CCC3O1,54
9,COc1ccc2c(c[n+](C)c3c4cc5c(cc4ccc23)OCO5)c1OC,99
10,O=C1Nc2ccc3ncsc3c2/C1=C/c1c[nH]cn1,71
11,O=c1[nH]c2ccccc2n1C1CCN(Cc2ccc(-c3nc4cc5[nH]cnc5cc4nc3-c3ccccc3)cc2)CC1,98
12,CC(C)(C)c1cc(C=C(C#N)C#N)cc(Br)c1O,104

# Molecular target: Death-associated protein kinase 2 (Homo sapiens) (UniProt Q9UIK4)
# Settings: at 10 µM
row,Compound,residual activity [%]
1,COC(=O)[C@@]1(O)C[C@H]2O[C@]1(C)n1c3ccccc3c3c4c(c5c6ccccc6n2c5c31)C(=O)NC4,-3
2,COc1ccc2c(c1)/C(=C/c1cnc[nH]1)C(=O)N2,51
3,C[S+]([O-])c1ccc(-c2nc(-c3ccc(F)cc3)c(-c3ccncc3)[nH]2)cc1 (stereo not given),103
4,O=C1c2ccccc2-c2nc3nnnn3nc21,114
5,COc1cc2ncnc(Nc3ccc(OCc4ccccc4)cc3)c2cc1OC,112
6,COc1cc(OC)c(/C=C2\C(=O)Nc3ccccc32)c(OC)c1,95
7,O=[N+]([O-])/C=C/c1ccc2c(c1)OCO2,127
8,CCn1cnc2c(Nc3cccc(Cl)c3)nc(N[C@@H]3CCCC[C@@H]3N)nc21,76
9,O=C1NC(=O)c2c1c1c3ccccc3n3c1c1c2c2ccccc2n1C1CCC3O1,20
10,COc1ccc2c(c[n+](C)c3c4cc5c(cc4ccc23)OCO5)c1OC,91
11,O=C1Nc2ccc3ncsc3c2/C1=C/c1c[nH]cn1,32
12,O=c1[nH]c2ccccc2n1C1CCN(Cc2ccc(-c3nc4cc5[nH]cnc5cc4nc3-c3ccccc3)cc2)CC1,78
13,CC(C)(C)c1cc(C=C(C#N)C#N)cc(Br)c1O,103

# Molecular target: T1, Serine/threonine-protein kinase DCLK2 (Homo sapiens) (UniProt Q8N568)
# T1 sequence (whole entry): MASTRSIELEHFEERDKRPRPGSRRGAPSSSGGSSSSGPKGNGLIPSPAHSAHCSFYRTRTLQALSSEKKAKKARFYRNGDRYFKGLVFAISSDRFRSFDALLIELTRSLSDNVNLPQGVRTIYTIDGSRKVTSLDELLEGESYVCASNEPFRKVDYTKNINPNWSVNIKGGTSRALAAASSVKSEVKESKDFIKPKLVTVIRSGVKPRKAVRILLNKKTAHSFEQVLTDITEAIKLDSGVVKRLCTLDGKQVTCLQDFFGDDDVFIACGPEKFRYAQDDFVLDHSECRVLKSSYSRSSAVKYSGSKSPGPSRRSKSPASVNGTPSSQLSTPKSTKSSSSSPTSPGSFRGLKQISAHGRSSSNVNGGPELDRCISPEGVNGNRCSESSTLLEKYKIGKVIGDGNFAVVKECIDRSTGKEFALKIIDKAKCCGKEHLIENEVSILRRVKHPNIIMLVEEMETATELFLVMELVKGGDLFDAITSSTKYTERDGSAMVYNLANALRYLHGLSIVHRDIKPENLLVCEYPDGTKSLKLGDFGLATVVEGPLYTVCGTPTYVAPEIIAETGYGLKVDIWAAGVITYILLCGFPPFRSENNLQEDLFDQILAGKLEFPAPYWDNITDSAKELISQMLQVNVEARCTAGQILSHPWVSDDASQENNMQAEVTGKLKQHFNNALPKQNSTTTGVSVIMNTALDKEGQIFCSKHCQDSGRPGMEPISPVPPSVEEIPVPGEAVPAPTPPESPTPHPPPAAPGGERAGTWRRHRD
# Settings: at 1 µM
row,Compound,residual activity [%]
1,CC(C)[C@H](CO)Nc1nc(Nc2cccc(Cl)c2)c2ncn(C(C)C)c2n1,128
2,COC(=O)[C@@]1(O)C[C@H]2O[C@]1(C)n1c3ccccc3c3c4c(c5c6ccccc6n2c5c31)C(=O)NC4,75
3,C[S+]([O-])c1ccc(-c2nc(-c3ccc(F)cc3)c(-c3ccncc3)[nH]2)cc1 (stereo not given),132
4,COc1cc2ncnc(Nc3ccc(OCc4ccccc4)cc3)c2cc1OC,89
5,O=[N+]([O-])/C=C/c1ccc2c(c1)OCO2,63
6,CCn1cnc2c(Nc3cccc(Cl)c3)nc(N[C@@H]3CCCC[C@@H]3N)nc21,124
7,COc1ccc2c(c[n+](C)c3c4cc5c(cc4ccc23)OCO5)c1OC,98
8,O=C1Nc2ccc3ncsc3c2/C1=C/c1c[nH]cn1,55
9,O=c1[nH]c2ccccc2n1C1CCN(Cc2ccc(-c3nc4cc5[nH]cnc5cc4nc3-c3ccccc3)cc2)CC1,87
10,CC(C)(C)c1cc(C=C(C#N)C#N)cc(Br)c1O,109
11,c1cc(-c2cnn3cc(-c4ccc(OCCN5CCCCC5)cc4)cnc23)ccn1,124
